The source made the active and inactive calls. Unless noted, how the calls were made is not given here.

For experiment [1], the system named is Wnt5a (protein binding on small-molecule microarray). In words: Wnt5a binders on small-molecule microarray, primary screen, biophysical, 635/667 nm fluorescence (AID 1142).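 Further: fluorescence read at 667 nm with signal to noise per printed feature.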 The following applies: 635 nm fluorescence, higher = more signal.
The nature of experiment [2]: cell viability in Huh7 cells, primary screen, cytotoxicity control for HCV replication inhibitor project, CellTiter-Glo luminescence, basal, 48 h (AID 1143).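 Further: Huh7 hepatoma cells carrying a hepatitis C replication reporter with no stimulus; test concentration not given here.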 The note with it: Huh7 HCV replicon, higher = more signal, called active from +8 up or from −8 down.
The nature of experiment [3]: P. aeruginosa biofilm formation inhibitors, primary screen, PAO1 strain, BacTiter-Glo luminescence, LB-PBS (AID 1144). The note with it: 12 h, higher = more signal.
A short description of experiment [4]: CREB reporter modulators without forskolin, primary screen, cell-based, PC12, CRE-LacZ reporter, unstimulated (AID 1145). The note with it: no forskolin, luminescence, 4.5 h, higher = more signal, called active from +8 up or from −8 down.
Experiment [5] in a line: CREB reporter modulators under forskolin, primary screen, cell-based, PC12, CRE-LacZ reporter, forskolin-stimulated (AID 1146).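 Further: PC12 cells with 6xCRE LacZ reporter stimulated by forskolin 10 µM; beta-galactosidase reporter signal reflecting CREB driven transcription.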 The note with it: luminescence, 4.5 h, higher = more signal, called active from +8 up or from −8 down.
Experiment [6] deals with Streptavidin (Streptomyces avidinii) (UniProt P22629). In words: streptavidin binders on small-molecule microarray, primary screen, artefact control for SMM compound annotation, biophysical, 635/667 nm fluorescence (AID 1147).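 Further: signal reflects streptavidin binding to arrayed compounds as a control protein.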 The note with it: streptavidin binding, higher = more signal.
Sequence of Streptavidin (Streptomyces avidinii) (P22629 whole entry, looked up): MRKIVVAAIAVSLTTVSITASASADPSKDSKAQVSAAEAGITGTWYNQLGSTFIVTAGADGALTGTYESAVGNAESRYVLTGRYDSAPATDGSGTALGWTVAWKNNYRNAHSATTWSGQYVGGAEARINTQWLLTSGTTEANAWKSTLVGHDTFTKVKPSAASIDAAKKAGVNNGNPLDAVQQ
A short description of experiment [7]: small-molecule binders of probe aInhba, primary screen, biochemical, small-molecule microarray, 635/667 nm fluorescence (AID 1148).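 Further: score merges 667nm spot fluorescence with signal-to-noise for antibody binding to printed compounds.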 The following applies: higher = more signal.
Experiment [8] deals with Torsin-1A (Homo sapiens) (UniProt O14656). In words: torsin A binders from cell lysate, primary screen, small-molecule microarray, wild-type, 635/667 nm (AID 1149). The note with it: COS7 hTOR1A-WT lysate, 635 nm fluorescence, higher = more signal.
Sequence of Torsin-1A (Homo sapiens) (O14656 whole entry, looked up): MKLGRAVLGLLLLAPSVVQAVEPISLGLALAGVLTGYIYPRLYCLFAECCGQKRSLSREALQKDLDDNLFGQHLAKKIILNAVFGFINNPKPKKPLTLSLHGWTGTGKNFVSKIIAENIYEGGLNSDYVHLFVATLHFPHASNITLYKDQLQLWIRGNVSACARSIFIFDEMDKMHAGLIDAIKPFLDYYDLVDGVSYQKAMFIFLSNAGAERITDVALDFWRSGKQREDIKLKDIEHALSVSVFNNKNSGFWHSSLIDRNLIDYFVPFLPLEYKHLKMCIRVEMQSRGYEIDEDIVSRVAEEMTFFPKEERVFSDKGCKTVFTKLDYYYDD
The target is the same in experiment [9]. The experiment is described as follows: small-molecule binders of mutant TOR1A in lysate, primary screen, cell lysate, small-molecule microarray, COS7 lysate, 635/667 nm fluorescence (AID 1150).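 Further: score pools 667 nm emission and signal to noise measuring lysate protein binding.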 The following applies: COS7 hTOR1A mutant lysate, 635 nm fluorescence, higher = more signal.
In experiment [10] the test system is Sonic hedgehog protein (Shh). In words: small-molecule binders of Shh protein, primary screen, biochemical, small-molecule microarray, 635/667 nm fluorescence (AID 1151).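 Further: Shh protein binding to compounds spotted on small-molecule microarray slides; score combines spot fluorescence intensity with signal-to-noise across triplicate slides.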 The note with it: small-molecule microarray binding, 635 nm fluorescence; higher = more signal.
The nature of experiment [11]: E. coli DRC41 culture turbidity changes, primary screen, E. coli filamentation inducer project, strain DRC41, OD650, 48 h (AID 1152).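 Further: E. coli MC1000 strain DRC41 lacking acrAB efflux pump and sulA.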 The note with it: E. coli DRC41 (acrAB sulA), higher = more signal, called active from +8 up or from −8 down.
Experiment [12] can be described thus: small-molecule binders of probe aLefty1, primary screen, biochemical, small-molecule microarray, 635/667 nm fluorescence (AID 1153).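 Further: score merges spot fluorescence with signal-to-noise ratio from the scanned slide images.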 The following applies: higher = more signal.
Experiment [13] is described as follows: PSAC antagonists in infected red cells, primary screen, cell-based, P. falciparum Indochina, OD700, 1 h (AID 1154). The following applies: P. falciparum Indochina infected RBC osmotic lysis, higher = more signal, called active from +8 up or from −8 down.
Experiment [14] is described as follows: PSAC antagonists in infected red cells, primary screen, cell-based, P. falciparum Indochina, OD700, 2 h (AID 1155).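 Further: lysis reports solute entry through the parasite surface anion channel PSAC; channel blockers reduce lysis of infected cells.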 The following applies: P. falciparum Indochina infected erythrocytes, osmotic lysis OD700; higher = more signal, called active from +8 up or from −8 down.
Experiment [15] can be described thus: osmotic lysis modulators in infected erythrocytes, primary screen, PSAC antagonist project, cell-based, P. falciparum Indochina, OD700, 3 h (AID 1156). The note with it: higher = more signal, called active from +8 up or from −8 down.
Experiment [16] in a line: PSAC antagonists in infected red cells, primary screen, cell-based, P. falciparum Indochina, OD700, 18 h (AID 1157). The following applies: P. falciparum Indochina infected erythrocytes, osmotic lysis OD700, 18 h; higher = more signal, called active from +8 up or from −8 down.
Experiment [17] in a line: modulators of S6 phosphorylation in cells, primary screen, cell-based, A549, cytoblot, luminescence, serum-stimulated (AID 1158).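 Further: serum-stimulated A549 lung adenocarcinoma cells; signal is phosphorylated S6 detected by cytoblot immunostaining with HRP secondary.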 The following applies: A549 phospho-S6 cytoblot, 5 h, higher = more signal.
For experiment [18], the target named is NADPH oxidase 2 (Homo sapiens) (UniProt P04839). The experiment is described as follows: NOX2-dependent H2O2 signal modulators, primary screen, NOX inhibitor project, cell-based, HEK293-NOX2, PMA-stimulated, Amplex Red fluorescence (AID 1159). Further: test concentration not given here. The following applies: 45 min, higher = more signal, called active from +8 up or from −8 down.
Sequence of NADPH oxidase 2 (Homo sapiens) (P04839 whole entry, looked up): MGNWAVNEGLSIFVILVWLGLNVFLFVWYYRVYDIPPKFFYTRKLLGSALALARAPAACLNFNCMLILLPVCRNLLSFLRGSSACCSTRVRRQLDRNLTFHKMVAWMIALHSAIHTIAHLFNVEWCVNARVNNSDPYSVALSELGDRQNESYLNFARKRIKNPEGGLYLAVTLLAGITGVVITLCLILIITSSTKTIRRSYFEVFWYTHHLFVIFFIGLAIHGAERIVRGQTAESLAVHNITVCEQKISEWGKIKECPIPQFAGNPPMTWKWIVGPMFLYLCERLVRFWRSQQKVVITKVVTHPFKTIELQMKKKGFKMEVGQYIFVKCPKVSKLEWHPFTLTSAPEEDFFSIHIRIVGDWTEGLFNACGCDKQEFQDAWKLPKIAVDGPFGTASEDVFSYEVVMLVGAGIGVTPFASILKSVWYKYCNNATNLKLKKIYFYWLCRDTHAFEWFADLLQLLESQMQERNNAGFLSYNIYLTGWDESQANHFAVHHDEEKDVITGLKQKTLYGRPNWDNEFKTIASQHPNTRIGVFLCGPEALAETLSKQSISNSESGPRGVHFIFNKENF
For experiment [19], the target named is NADPH oxidase 4 (Homo sapiens) (UniProt Q9NPH5). In words: NOX4-dependent H2O2 signal modulators, primary screen, NOX inhibitor project, cell-based, HEK293-NOX4, tetracycline-induced, Amplex Red fluorescence (AID 1160). The note with it: 45 min, higher = more signal, called active from +8 up or from −8 down.
Sequence of NADPH oxidase 4 (Homo sapiens) (Q9NPH5 whole entry, looked up): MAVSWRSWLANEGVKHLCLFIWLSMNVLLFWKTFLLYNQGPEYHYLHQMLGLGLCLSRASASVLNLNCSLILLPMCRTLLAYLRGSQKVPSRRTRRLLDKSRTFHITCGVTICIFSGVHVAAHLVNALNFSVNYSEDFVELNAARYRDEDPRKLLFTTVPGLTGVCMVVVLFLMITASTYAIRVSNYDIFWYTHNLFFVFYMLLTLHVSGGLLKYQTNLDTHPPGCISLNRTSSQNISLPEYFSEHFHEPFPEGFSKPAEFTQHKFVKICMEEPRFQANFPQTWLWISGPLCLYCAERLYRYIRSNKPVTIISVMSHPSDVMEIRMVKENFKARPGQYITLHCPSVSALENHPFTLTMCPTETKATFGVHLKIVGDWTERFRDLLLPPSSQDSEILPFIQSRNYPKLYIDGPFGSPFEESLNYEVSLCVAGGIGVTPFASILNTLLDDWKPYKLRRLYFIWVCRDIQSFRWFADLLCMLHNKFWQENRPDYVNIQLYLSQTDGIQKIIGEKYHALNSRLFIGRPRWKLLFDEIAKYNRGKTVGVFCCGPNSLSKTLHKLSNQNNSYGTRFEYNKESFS
Experiment [20] deals with NADPH oxidase 5 (Homo sapiens) (UniProt Q96PH1). The experiment is described as follows: NOX5-dependent H2O2 signal modulators, primary screen, NOX inhibitor project, cell-based, HEK293-NOX5, Amplex Red fluorescence (AID 1161). The note with it: HEK293-NOX5, ionomycin, 45 min, higher = more signal.
Sequence of NADPH oxidase 5 (Homo sapiens) (Q96PH1 whole entry, looked up): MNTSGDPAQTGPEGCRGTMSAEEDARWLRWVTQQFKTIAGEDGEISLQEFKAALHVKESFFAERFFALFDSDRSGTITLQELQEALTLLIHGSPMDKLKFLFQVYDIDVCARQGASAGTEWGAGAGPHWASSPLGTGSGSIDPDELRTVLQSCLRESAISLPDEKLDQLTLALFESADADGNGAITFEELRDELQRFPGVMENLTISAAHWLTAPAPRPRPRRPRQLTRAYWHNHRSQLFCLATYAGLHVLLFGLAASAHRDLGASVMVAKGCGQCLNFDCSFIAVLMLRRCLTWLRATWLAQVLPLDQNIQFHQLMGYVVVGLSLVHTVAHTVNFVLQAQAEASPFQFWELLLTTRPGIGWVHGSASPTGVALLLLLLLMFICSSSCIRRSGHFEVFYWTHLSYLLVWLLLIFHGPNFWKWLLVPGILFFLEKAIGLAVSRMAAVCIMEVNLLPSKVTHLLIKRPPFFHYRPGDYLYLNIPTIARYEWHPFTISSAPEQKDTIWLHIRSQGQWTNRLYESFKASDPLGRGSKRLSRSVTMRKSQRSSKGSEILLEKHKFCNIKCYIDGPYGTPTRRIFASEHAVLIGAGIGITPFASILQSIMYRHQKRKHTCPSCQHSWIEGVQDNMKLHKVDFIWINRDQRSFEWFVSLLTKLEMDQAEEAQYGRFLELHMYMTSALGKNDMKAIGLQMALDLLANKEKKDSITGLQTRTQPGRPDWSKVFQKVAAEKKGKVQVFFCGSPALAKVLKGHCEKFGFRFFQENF

`CC(C)c1ccc(NN2C(C(O)C(C)c3ccccc3)C=CC3C(=O)N(c4ccccc4)C(=O)C32)cc1` (stereo not given): the composite z-score in [1] was determined as 0.981; in [6], 2.11; in experiment [7] it was 0.864; in [8], 0.326; in [9], 1.12; in experiment [10], 0.461. Besides, in [12], the composite z-score stood at 1.24. Moreover, the z-score in experiment [2] was 0.0469 (inactive); in experiment [3] it was -0.692 (inactive); in experiment [4], 0.619 (inactive); in [5] it was 0.939 (inactive); in experiment [11], -1.78 (inactive); in experiment [13], 0.187 (inactive). Besides, the z-score in [14] is 0.433 (inactive); in experiment [15], 0.215 (inactive); in experiment [16] it was 0.998 (inactive); in [17], -1.44; in [18], -0.818 (inactive); in experiment [19], -2.63 (inactive). Besides, the z-score in experiment [20] was -4.03.
For the molecule `CC1C2C(CCCO)=CC(C3C(=O)N(C)C(=O)C23)N1Cc1cccc(OC(F)(F)F)c1` (stereo not given), the composite z-score was 0.164 in experiment [1]; 2.22 in [6]; 0.143 in experiment [7]; 0.76 in experiment [8]; 1.47 in experiment [9]; 0.113 in experiment [10]. This molecule came in with a composite z-score in experiment [12] of -0.0083. Further, the z-score in [2] is -0.293 (inactive); in experiment [3], 0.403 (inactive); in [4] it was -0.0142 (inactive); in [5], -0.733 (inactive); in experiment [11] it was 0.337 (inactive); in experiment [13] it was 1.38 (inactive). Further, the z-score in [14] is 0.938 (inactive); in experiment [15] it was 1.07 (inactive); in experiment [16], 0.528 (inactive); in experiment [17], 1.04; in experiment [18], 0.733 (inactive); in experiment [19], -0.702 (inactive). The z-score in experiment [20] was found to be 0.455.
With `CC1C2C(CCCO)=CC(C3C(=O)N(C(N)=O)C(=O)C23)N1Cc1cccc(OC(F)(F)F)c1` (stereo not given), the composite z-score is -0.0205 in [1]; 0.664 in [6]; -0.0531 in experiment [7]; 0.438 in experiment [8]; 0.6 in experiment [9]; 0.396 in experiment [10]. The molecule also displayed a composite z-score in [12] of 0.0982. Further, the z-score is 0.897 (inactive) in [2]; 0.206 (inactive) in experiment [3]; -0.233 (inactive) in experiment [4]; 0.693 (inactive) in [5]; -0.114 (inactive) in experiment [11]; 0.376 (inactive) in [13]. Besides, the z-score was 0.0112 (inactive) in experiment [14]; -0.308 (inactive) in experiment [15]; 0.0624 (inactive) in [16]; -0.207 in experiment [17]; 0.217 (inactive) in experiment [18]; 0.509 (inactive) in experiment [19]. Further, the z-score in experiment [20] stood at 0.107.
Take `CC(C)(C)OC(=O)CC[C@@]1(C(N)=O)N=C(c2ccc(OCCCO)cc2)O[C@@H]1c1ccccc1CN=[N+]=[N-]`: the composite z-score in experiment [1] was 1.07; in experiment [6], -0.0644; in experiment [7] it was 0.278; in [8] it was 0.612; in [9], 1.08; in [10], -0.425. Further, the composite z-score in experiment [12] came out at 0.997. For the same molecule, the z-score was -0.57 (inactive) in experiment [2]; 0.938 (inactive) in experiment [3]; 0.171 (inactive) in experiment [4]; 0.638 (inactive) in [5]; -0.216 (inactive) in experiment [11]; 23.4 (active) in [13]. The z-score in experiment [14] was 5.68 (inactive); in experiment [15], -1.49 (inactive); in [16], 0.739 (inactive); in experiment [17], 0.0301; in [18], 1.11 (inactive); in experiment [19], 1.09 (inactive). Moreover, in experiment [20], the z-score is 0.369.
With `CC(C)C[C@@H]1NC(=O)[C@H]2C[C@@H](C(=O)O)[C@@H](c3cccc(OCCO)c3)N2C1=O`, the composite z-score was -0.107 in experiment [1]; -0.0612 in experiment [6]; 0.0228 in experiment [7]; 0.994 in [8]; 2.17 in experiment [9]; 1.42 in experiment [10]. In experiment [12], this molecule returned a composite z-score of 0.0794. Moreover, the z-score in experiment [2] is -0.513 (inactive); in experiment [3] it was -0.443 (inactive); in experiment [4], 0.561 (inactive); in experiment [5] it was -0.411 (inactive); in experiment [11] it was 0.441 (inactive); in experiment [13] it was 6.12 (inactive). The z-score was 1.34 (inactive) in experiment [14]; -2.36 (inactive) in experiment [15]; 0.595 (inactive) in [16]; 0.793 in [17]; -0.911 (inactive) in experiment [18]; -0.69 (inactive) in [19]. The z-score in [20] is -0.0644.

These data come from PubChem BioAssay.
